Out of some 47,000 compounds screened, about 2,800 (6%) were called active. This is one part of a sample in which actives are shown more often than they occur. No stated cut-off is given here; in the data, active means z-score above about 3 (passing the limit was not always enough); inactive means the rest.
These compounds were tested against Endoribonuclease Dicer (Homo sapiens) (UniProt Q9UPY3) (assay: Dicer cleavage of pre-miR-21 blockers – biochemical, cat-ELCCA, chemiluminescence, primary screen (AID 1347074;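 further: plate controls were vehicle for no effect and no enzyme for full effect; higher signal means more uncleaved substrate so more Dicer inhibition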)). Settings: cat-ELCCA pre-miR-21 Dicer processing, at 25 µM, stronger effect = higher value.
Endoribonuclease Dicer (Homo sapiens), sequence (Q9UPY3 whole entry, looked up): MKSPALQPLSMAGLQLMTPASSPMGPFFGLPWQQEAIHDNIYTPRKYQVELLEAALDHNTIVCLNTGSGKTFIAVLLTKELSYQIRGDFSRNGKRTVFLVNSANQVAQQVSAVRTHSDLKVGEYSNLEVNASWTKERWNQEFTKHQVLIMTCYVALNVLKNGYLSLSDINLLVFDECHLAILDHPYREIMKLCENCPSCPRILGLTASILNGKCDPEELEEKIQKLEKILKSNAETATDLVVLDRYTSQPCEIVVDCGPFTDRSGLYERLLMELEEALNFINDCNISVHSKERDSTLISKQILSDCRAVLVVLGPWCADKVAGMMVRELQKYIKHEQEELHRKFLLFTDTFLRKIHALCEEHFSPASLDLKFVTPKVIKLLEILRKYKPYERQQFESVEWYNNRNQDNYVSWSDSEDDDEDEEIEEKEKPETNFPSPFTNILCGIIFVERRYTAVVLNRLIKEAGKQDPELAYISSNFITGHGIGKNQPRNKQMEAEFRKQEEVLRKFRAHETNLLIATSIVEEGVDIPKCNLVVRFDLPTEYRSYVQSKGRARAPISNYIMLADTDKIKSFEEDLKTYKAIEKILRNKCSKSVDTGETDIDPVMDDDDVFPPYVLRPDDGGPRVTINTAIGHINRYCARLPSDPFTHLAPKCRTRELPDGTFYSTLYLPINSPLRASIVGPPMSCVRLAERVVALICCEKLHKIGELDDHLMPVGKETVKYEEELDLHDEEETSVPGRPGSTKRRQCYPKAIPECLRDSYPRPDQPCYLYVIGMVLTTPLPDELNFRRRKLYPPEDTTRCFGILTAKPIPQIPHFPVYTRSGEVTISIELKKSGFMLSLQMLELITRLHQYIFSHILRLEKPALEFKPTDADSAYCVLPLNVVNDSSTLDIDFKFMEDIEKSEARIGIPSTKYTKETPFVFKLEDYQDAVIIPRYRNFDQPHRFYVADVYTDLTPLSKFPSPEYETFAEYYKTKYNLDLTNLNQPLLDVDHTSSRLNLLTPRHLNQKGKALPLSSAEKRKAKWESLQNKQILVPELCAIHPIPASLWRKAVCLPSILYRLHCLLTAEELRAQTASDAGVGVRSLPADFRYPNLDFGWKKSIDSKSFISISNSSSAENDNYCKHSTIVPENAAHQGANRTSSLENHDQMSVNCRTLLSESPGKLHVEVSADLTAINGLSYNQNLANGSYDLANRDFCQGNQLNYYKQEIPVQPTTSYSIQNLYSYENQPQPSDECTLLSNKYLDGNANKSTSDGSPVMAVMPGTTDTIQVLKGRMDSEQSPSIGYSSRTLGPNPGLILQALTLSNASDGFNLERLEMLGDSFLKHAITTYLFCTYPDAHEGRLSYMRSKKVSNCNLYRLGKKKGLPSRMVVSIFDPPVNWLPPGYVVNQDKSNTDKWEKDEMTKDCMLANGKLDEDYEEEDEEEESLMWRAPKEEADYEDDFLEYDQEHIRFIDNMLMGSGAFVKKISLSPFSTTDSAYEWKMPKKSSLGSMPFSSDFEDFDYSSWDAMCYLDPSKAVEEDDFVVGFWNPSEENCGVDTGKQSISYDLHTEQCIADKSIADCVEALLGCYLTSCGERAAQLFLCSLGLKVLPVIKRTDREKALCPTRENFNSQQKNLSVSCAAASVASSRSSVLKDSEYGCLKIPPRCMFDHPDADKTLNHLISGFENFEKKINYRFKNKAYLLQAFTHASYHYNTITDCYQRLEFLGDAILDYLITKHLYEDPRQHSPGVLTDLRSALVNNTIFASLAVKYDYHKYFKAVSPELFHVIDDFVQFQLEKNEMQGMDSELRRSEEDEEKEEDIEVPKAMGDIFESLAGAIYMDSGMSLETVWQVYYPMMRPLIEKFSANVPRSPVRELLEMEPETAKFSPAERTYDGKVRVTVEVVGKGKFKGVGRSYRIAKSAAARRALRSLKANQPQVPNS

Compound	z-score
CCc1ncc(C(O)c2ccccc2)n1C (stereo unspecified)	-0.48 (inactive)
Cc1c(Cc2c(F)cccc2Cl)c(=O)oc2cc(OC(=O)c3ccccc3Cl)ccc12	-0.2 (inactive)
Cn1nc(-c2ccc(Cl)cc2)[nH]c1=O	-1.42 (inactive)
COc1ccc(-c2noc(-c3ccc(Cl)cc3)n2)cc1OC1CCCC1	-0.55 (inactive)
O=C1c2ccccc2C(=O)C1c1ccccc1	0.31 (inactive)
CCCCC#Cc1cncc(C(=O)O)c1	0.66 (inactive)
COc1cccc(N2C(=O)C3ON(c4ccccc4)C(c4ccco4)C3C2=O)c1 (stereo unspecified)	1.03 (inactive)
Cn1c(CSc2cccs2)nnc1SCc1c(Cl)cccc1Cl	0.02 (inactive)
CN1c2ccc(Cl)cc2C(C)(C)C12C=Nc1c(ccc3ccccc13)O2 (stereo unspecified)	-0.52 (inactive)
CC(C)Oc1ccccc1Oc1ccc([N+](=O)[O-])cn1	14.5 (active)
CCn1c2c(c(=O)[nH]c1=O)C(c1ccccc1OC)C1=C(N2)c2ccccc2C1=O (stereo unspecified)	2.33 (inactive)
CC1(C)CC(=O)C=C(Nc2cc(-c3ccc(Cl)cc3)[nH]n2)C1	2.1 (inactive)
COc1ccc(C2=Nc3ccccc3SC(c3ccc(OC)c(O)c3)C2)c(O)c1 (stereo unspecified)	-0.56 (inactive)
Oc1ccccc1-c1nc(/C=C/c2ccc(F)cc2)no1	-0.19 (inactive)
CCCCOC(C)n1cc(Br)c(=O)[nH]c1=O (stereo unspecified)	0.67 (inactive)
COc1ccc(-c2oc3ncnc(NCCCO)c3c2-c2ccc(OC)cc2)cc1	0.89 (inactive)
CN(C)CCN1C(=O)C(=O)/C(=C(/O)c2ccc(F)cc2)C1c1cccs1 (stereo unspecified)	1.06 (inactive)
Cn1ccnc1SCC(=O)Nc1cccc2nsnc12	-4.69 (inactive)
CC(=O)Oc1cc2c(C(=O)N3CCN(c4ccccc4)CC3)c(C)oc2c2ccccc12	3.08 (active)
CCCc1cc(=O)n2[nH]c(SCc3ccccc3)nc2n1	0.14 (inactive)
C=CCOc1ccc2c(=O)c(Oc3cc(C)ccc3C)coc2c1	1.12 (inactive)

Compound	z-score
CCOC(=O)/C(C#N)=C/N=C(N/N=C(\C)c1cc2ccccc2o1)SC	-2.01 (inactive)
CCOc1ccccc1C1C2=C(CCCC2=O)Nc2nnnn21 (stereo unspecified)	2.2 (inactive)
Oc1c(Cl)cc(Cl)c(Cl)c1Cc1c(O)c(Cl)cc(Cl)c1Cl	13.8 (active)
O=C(CSc1nc2c(c(C(F)(F)F)n1)CCc1ccccc1-2)NCc1cccnc1	2.31 (inactive)
CN(C)c1ccc(C2Nc3ccccc3NC3=C2C(=O)CC(c2ccc(Cl)cc2)C3)cc1 (stereo unspecified)	1.16 (inactive)
CCOc1ccccc1C1Nc2c(C)cccc2-c2cc(C)nn21 (stereo unspecified)	4.42 (active)
O=C(Nc1ccccc1)O/N=C1\CCSC1	0.99 (inactive)
O=C(Nc1nc2ccsc2c(=O)s1)c1ccccc1	-0.44 (inactive)
COc1ccc(-c2cnc3cc(-c4ccc(Cl)cc4)nn3c2N)cc1OC	1.34 (inactive)
Cc1ccc2nc(CCC(=O)O)[nH]c2c1	1.6 (inactive)
Oc1ccc(C2Nc3cccc4cccc(c34)N2)cc1	0.15 (inactive)
COC(=O)c1c(NC(=O)CCCOc2ccc(Cl)cc2)sc2c1CCCC2	4.01 (active)
N#CC1=C(N)Oc2cc(O)ccc2C1c1cccc(Br)c1 (stereo unspecified)	-2.59 (inactive)
Nc1nc(/C=C/c2ccc(O)cc2)nc(-c2ccccc2O)n1	5.62 (active)
O=S(=O)(c1cc(Cl)ccc1Cl)N1c2ccccc2OC1c1ccc(Cl)c(Cl)c1 (stereo unspecified)	-0.36 (inactive)
O=C(O)c1ccc(NS(=O)(=O)c2cccc3nsnc23)cc1	1.86 (inactive)
CCOC(=O)CSC(=NC)NNC(=O)c1c(C)nc2cc(C)ccn12	-0.21 (inactive)
O=C(OCCN1CCOCC1)C1(c2ccccc2)CCCCC1	-0.8 (inactive)
CC(C)(C)c1cc(N/C=C/c2nnnn2-c2ccccc2)no1	-0.3 (inactive)
O=S(=O)(c1cc(Cl)c(Cl)cc1Cl)N1CCc2[nH]c3ccc(F)cc3c2C1	-0.85 (inactive)
COC(=O)CCS(=O)(=O)c1ccc2ccccc2c1	1.34 (inactive)

Compound	z-score
CC1([N+](=O)[O-])COC(c2ccccc2)OC1 (stereo unspecified)	1.75 (inactive)
Cc1nc2cc(-n3c(O)c[nH]c3=O)ccc2s1	1.96 (inactive)
Cc1cc(C(C)(C)C)ccc1NC(=O)COCC(=O)O	1.34 (inactive)
C=CCOc1cccc(C2c3c(oc4ccccc4c3=O)C(=O)N2c2ccc(C)cn2)c1 (stereo unspecified)	0.54 (inactive)
O=C1C(=O)N(CCCN2CCOCC2)C(c2ccco2)/C1=C(\O)c1ccc(F)cc1 (stereo unspecified)	2.92 (inactive)
CCn1c(CSc2nc(-c3ccc(Cl)cc3)cn2-c2ccc(C)cc2)n[nH]c1=S	5.38 (active)
CCCc1c(C)nc2scc(-c3ccc(Cl)cc3)n2c1=O	1.65 (inactive)
COc1cccc(C2Nc3cccc4cccc(c34)N2)c1OC	3.14 (active)
Cc1ccc(-c2ccc3c4ccccc4c(C(=O)C(F)(F)F)c-3o2)cc1	-0.14 (inactive)
Cn1c(=O)c2c(nc(NCCc3ccccc3)n2Cc2ccccc2)n(C)c1=O	-1.91 (inactive)
Cc1cc(C)c2c(-n3cccc3)c(C(=O)c3ccc(Cl)cc3)sc2n1	-2.32 (inactive)
CCCN1C(=O)C(O)(CC(=O)c2ccc(C(C)(C)C)cc2)c2ccccc21 (stereo unspecified)	-0.52 (inactive)
O=C(O)/C=C/C(=O)Nc1cccc([N+](=O)[O-])c1	1.26 (inactive)
CCCc1ccc(C(=O)NNc2ccc(C)cc2C)cc1	4.39 (active)
Cc1cc(-c2ccccc2)n2nc(-c3ccccc3)cc2n1	0.87 (inactive)
CSC(=Nc1cc(C(F)(F)F)cc(C(F)(F)F)c1)N1CCCCC1	5.99 (active)
O=[N+]([O-])c1ccc(S(=O)(=O)c2ccccc2)cc1OS(=O)(=O)c1ccc(Cl)cc1	0.46 (inactive)
COC(=O)c1sccc1NNS(=O)(=O)c1ccc(C)cc1	0.67 (inactive)
Cc1cc(C)c2c(N)c(C(=O)NNC(=S)Nc3ccccc3)sc2n1	5.62 (active)
